Test results from PubChem BioAssay AID1851 (National Center for Advancing Translational Sciences (NCATS), 2009).
Screen size: about 16,000 compounds; about 4,000 (25%) were called active. About 26% were inconclusive and are not listed. Calls follow the shape of the dose curve; as a rule, active = well fitted curve in the direction sought with a large enough effect; inconclusive = small, poorly fitted or top-dose-only effect, or effect the other way; inactive = no such curve, though single readings can be large or run the other way. The list is a sample of the results.

Target: Cytochrome P450 2C9 (Homo sapiens) (UniProt P11712)
Assay: Cytochrome panel assay with activity outcomes
Conditions: recombinant CYP, pro-luciferin dealkylation, luminescence, p450-cyp2c9; series mostly up to 57.1 µM; activity, negative = inhibition: at the top concentration
% is scaled to controls: 0 for no effect and ±100 for the full control effect.

Sequence of Cytochrome P450 2C9 (Homo sapiens) (P11712 whole entry, looked up): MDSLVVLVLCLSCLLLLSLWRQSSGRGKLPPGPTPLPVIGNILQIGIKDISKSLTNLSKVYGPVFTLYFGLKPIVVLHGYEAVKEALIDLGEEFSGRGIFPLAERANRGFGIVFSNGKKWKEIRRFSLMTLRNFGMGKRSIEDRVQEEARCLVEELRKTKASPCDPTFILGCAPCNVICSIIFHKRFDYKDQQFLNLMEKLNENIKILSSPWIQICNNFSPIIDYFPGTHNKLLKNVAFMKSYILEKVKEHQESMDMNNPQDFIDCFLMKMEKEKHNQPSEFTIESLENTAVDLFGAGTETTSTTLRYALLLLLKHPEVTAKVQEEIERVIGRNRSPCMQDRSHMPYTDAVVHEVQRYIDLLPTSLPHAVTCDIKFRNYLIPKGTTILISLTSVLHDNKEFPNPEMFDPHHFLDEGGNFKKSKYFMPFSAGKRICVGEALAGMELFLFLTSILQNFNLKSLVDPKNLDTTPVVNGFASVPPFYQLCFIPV

Structure (SMILES)	AC50	activity, negative = inhibition
CCOC(=O)C1CCCN(C(=O)C2CCN(S(=O)(=O)N3CCC4(CC3)OCCO4)CC2)C1 (stereo unspecified)	–	-23.8% (inactive)
CCc1cc2c(nc1CC)CCN(CC/C(C)=N/O[C@@H](C)c1cc(-c3c(C)cc(C)cc3C)no1)C2	–	8.77% [at 11.4 µM] (inactive)
CC1CCN(c2ccc(/C=N/n3nnnc3N)cc2[N+](=O)[O-])CC1	–	-14.5% (inactive)
C[C@@]12CCC(=O)C=C1CC[C@@H]1[C@@H]2[C@H](O)C[C@]2(C)[C@@H]1CC[C@]2(O)C(=O)COC(=O)CCC(=O)O	inactive	–
CC1=N/C(=C\c2ccc([N+](=O)[O-])cc2)C(=O)N1c1ccc(Cl)cc1	–	4.62% (inactive)
Cc1sc(NC(=O)C2CCCCC2C(=O)O)c(C(N)=O)c1C (stereo unspecified)	–	-26.8% (inactive)
CCOC(=O)C1(S(=O)(=O)c2ccc(Cl)cc2)CCN(Cc2ccc(Cl)cc2)CC1	3.55 µM (active)	–
O=C(O)[C@@H](O)[C@@H](O)[C@@H](O[C@H]1O[C@@H](CO)[C@@H](O)[C@@H](O)[C@@H]1O)[C@@H](O)CO	–	-14.4% [at 25.6 µM] (inactive)
CN(C)CCOC(=O)C1(c2ccccc2)CCOCC1	–	-19.5% (inactive)
C[N@+]1(CCC(=O)c2ccccc2)CC[C@H]2CC[C@H](C2)C1	–	8.55% [at 11.4 µM] (inactive)
COc1ccc(CNC(=O)c2csc(Cc3ccc(OC)cc3)n2)cc1	10 µM (active)	–
Cc1ccc(CSc2nnc3c(n2)OC2(Nc4ccccc4-3)C(=O)Nc3ccc(F)cc32)cc1 (stereo unspecified)	8.91 µM (active)	–
Cn1ccnc1SCC(=O)Nc1sccc1C#N	8.91 µM (active)	–
CN(C)Cc1ccccc1-c1cncnc1NCc1cccnc1	–	11.6% [at 2.29 µM] (inactive)
COc1cccc(CNC(=O)CCNC(=O)Cn2ccc3ccccc3c2=O)c1	3.16 µM (active)	–
CC1=C(CC(=O)O)c2cc(F)ccc2/C1=C\c1ccc(S(C)(=O)=O)cc1	–	-6.18% (inactive)
COc1ccc(CCNC(=O)COc2ccc(S(=O)(=O)NC3CCCCC3)cc2Cl)cc1	2.51 µM (active)	–
C/C(CC/C(C)=N/O)=N/O	–	-9.93% [at 11.4 µM] (inactive)
CCNc1ncc2nc(C)c(=O)n(Cc3ccc(F)cc3)c2n1	–	18.9% (inactive)
O=C(c1cnccn1)N1CCC[C@@]2(CCN(c3cccc(-c4ccccc4)c3)C2)C1	7.94 µM (active)	–
Cc1ccc(S(=O)(=O)/C=C\C#N)cc1	12.6 µM (active)	–
O=C(COc1ccc2ccccc2c1)NNC(=O)Cc1cccc2ccccc12	–	4.04% (inactive)
CC(=O)CCCCn1c(=O)c2c(ncn2C)n(C)c1=O	inactive	–
Cc1ccc2nc(-c3ccc(NC(=O)c4ccc(N)cc4)c(S(=O)(=O)O)c3)sc2c1	–	-3.37% [at 11.4 µM] (inactive)

Structure (SMILES)	AC50	activity, negative = inhibition
Cc1c(/C=N/NC(=O)c2ccc3c(c2)OCO3)cnn1C	–	-16.9% (inactive)
c1ccc(-n2ncc3c(NCCCN4CCOCC4)ncnc32)cc1	–	-8.65% (inactive)
Cc1cc(N)c2cc(NC(=O)Nc3ccc4nc(C)cc(N)c4c3)ccc2n1	–	-18.2% [at 11.4 µM] (inactive)
COc1ccccc1CNC(=O)C/C(C)=N/NC(=O)Cc1ccccc1	–	13.2% (inactive)
ClC(=Nc1cccc2ccccc12)N(c1ccccc1)c1ccccc1	3.16 µM (active)	–
O=C(c1cccc(F)c1)N1CCC2(CCCN(C(c3ccccc3)c3ccccc3)C2)CC1	3.16 µM (active)	–
COC(=O)c1ccc(NC(=O)N2CCC(O)(c3cccnc3)CC2)cc1	inactive	–
CN1c2ccccc2Oc2c(c(=O)n(C)c(=O)n2C)C1c1cccc([N+](=O)[O-])c1 (stereo unspecified)	4.47 µM (active)	–
Cn1c(/C=N/NC(=O)c2ccccc2Br)nc2ccccc21	2 µM (active)	–
Cc1noc(C)c1C(=O)N1CCC2(CCCN(C(c3ccccc3)c3ccccc3)C2)CC1	–	-21.2% (inactive)
COc1cccc(-n2ccnc2SCC(=O)Nc2nccs2)c1	11.2 µM (active)	–
COc1ccc(-n2cnc3sc(-c4ccccc4)cc3c2=O)cc1	–	-26.2% (inactive)
CC(C)c1ccc2nc3sc(C(=O)N4CCc5ccccc5C4)c(N)c3cc2c1	4.47 µM (active)	–
CN1CCN(c2ncnc3ccc(-c4cccc(NS(C)(=O)=O)c4)cc23)CC1	–	22.3% [at 2.29 µM] (inactive)
O=C(c1cc(C(F)(F)F)cc(C(F)(F)F)c1)N1CCC2(CCCN(c3ncccn3)C2)CC1	–	-8.06% (inactive)
CN(C)CCCN1CCC2(CCC(C(C)(C)C)CC2)CC1	–	13% [at 11.4 µM] (inactive)
COC(=O)[C@]1(C)CCC(c2ccc(C)cc2)=C(CC(=O)O)C1	–	3.21% [at 11.4 µM] (inactive)
O=c1c(-c2ccccc2)nc2cnc(N3CCOCC3)nc2n1-c1ccccc1	–	-26% (inactive)
CCCCN(CC)S(=O)(=O)c1ccc(C(=O)Nc2nnc(CSC)o2)cc1	0.891 µM (active)	–
Cc1ccc(C(=O)N2CCN(c3ccc(C(F)(F)F)cn3)CC2)cc1	15.8 µM (active)	–
COc1ccc(-c2cc(C(=O)Nc3cc(OC)c(OC)c(OC)c3)no2)cc1OC	–	-6.73% (inactive)
CSc1nc2ccccc2cc1/C=C(\C#N)c1ccc(Cl)cc1Cl	25.1 µM (active)	–
Cc1ccc(C)c(-n2c(Cc3cc(=O)[nH]c(=O)[nH]3)nnc2SCC(=O)NCC2CCCO2)c1 (stereo unspecified)	–	-15.2% (inactive)
Oc1ccc(Cc2cc(Cl)cc(Cl)c2O)cc1Cl	0.2 µM (active)	–

Structure (SMILES)	AC50	activity, negative = inhibition
CCN(CC)CCN1c2ccccc2Sc2ccc3ccccc3c21	–	0.978% [at 11.4 µM] (inactive)
CC[C@@H]1CN2CCc3cc(OC)c(OC)cc3[C@H]2C[C@@H]1C[C@@H]1NCCc2cc(OC)c(OC)cc21	–	8.9% (inactive)
O=C1NC(c2cccc([N+](=O)[O-])c2)=CCN1c1ccccc1O	1 µM (active)	–
Cc1cccc(NC(=O)CSc2nc3ccccc3c3nc(CCc4c(C)n[nH]c4C)nn23)c1	1.26 µM (active)	–
COc1ncc2nc(-c3ccccc3)c(=O)n(C)c2n1	–	-14.7% (inactive)
NC(=O)C(=O)O	–	8.82% (inactive)
CCCCSC(=S)N(C)C1CCS(=O)(=O)C1 (stereo unspecified)	17.8 µM (active)	–
COC(=O)c1scc(C)c1NC(=O)Cc1ccccc1	–	-15.4% (inactive)
CCOC(=O)CNC(=O)c1cccnc1	–	-16.7% (inactive)
COc1ccccc1-c1cncnc1NCc1cccnc1	–	3.29% [at 2.29 µM] (inactive)
CCCOc1ccc(C(=O)CCNc2ccc(C)c(Cl)c2)cc1	–	1.11% (inactive)
COc1cc(C2SCCCCCCCCCCSC(c3ccc(O)c(OC)c3)SCCCCCCCCCCS2)ccc1O (stereo unspecified)	–	10.3% [at 11.4 µM] (inactive)
CON(C)C(=O)c1nnc2c(n1)[nH]c1ccccc12	–	-19% [at 11.4 µM] (inactive)
CN(Cc1ccco1)c1ccnc(-c2cccc(NS(C)(=O)=O)c2)n1	–	-11.7% [at 2.29 µM] (inactive)
Cc1noc(C)c1C(=O)N1CCC2(CCCN(c3ccncc3)C2)CC1	–	9.67% (inactive)
O=C(N/N=C/C=C/c1ccccc1)c1cc2c(ccc3ccccc32)o1	–	-29.8% (inactive)
O=C(c1cccc(F)c1)N1CCC2(CC1)CCN(c1cccc(-c3ccccc3)c1)CC2	–	-3.94% (inactive)
Cc1oc(-c2cccs2)[n+]([O-])c1C	–	-17.3% (inactive)
O=C(NC(NCc1ccccc1)C(Cl)(Cl)Cl)c1cccnc1 (stereo unspecified)	14.1 µM (active)	–
COCCn1c(=O)c(-c2ccccc2)nc2cnc(Oc3ccc(OC)cc3)nc21	10 µM (active)	–
COc1ccc2nc(SCC(=O)NN)cc(C)c2c1	–	12.8% (inactive)
CCN1CCCC1CNC(=O)C(=O)Nc1ccc(OC)cc1 (stereo unspecified)	–	3.7% (inactive)
COCCn1c(=O)cnc2cnc(Oc3ccc(OC)cc3)nc21	–	0.762% (inactive)
O=C(c1ccc2c(c1)OCCO2)C1CCN(S(=O)(=O)c2ccccc2F)CC1	–	-25.3% (inactive)

Structure (SMILES)	AC50	activity, negative = inhibition
CCOc1cc(CNCCO)c(Cl)cc1OCC(=O)NCCc1ccccc1	–	-27.7% (inactive)
CCCCCCCCCCCC1=C(O)C(=O)C=C(O)C1=O	–	1.23% (inactive)
N#Cc1c(-c2cccs2)nc(SCC(=O)c2cccs2)[nH]c1=O	0.708 µM (active)	–
Cc1ccc(NC(=O)c2sccc2SCc2cccc(C(F)(F)F)c2)cc1	2.51 µM (active)	–
C[C@H]1C[C@H]2[C@H]3CCC4=CC(=O)C=C[C@@]4(C)[C@]3(F)[C@H](O)C[C@]2(C)[C@@]1(O)C(=O)COP(=O)(O)O	–	23.1% [at 11.4 µM] (inactive)
O=C(Nc1ncc(Cc2ccccc2)s1)C1COc2ccccc2O1 (stereo unspecified)	6.31 µM (active)	–
COC(=O)c1cc2c(ccn2-c2ccc(F)cc2)n1CC(C)C	10 µM (active)	–
COc1ccc(-c2cc(C(F)(F)F)n3nc(C(=O)N4CCCCC4)cc3n2)cc1	25.1 µM (active)	–
CCOC(=O)Cc1csc(NC(=O)c2sc3nc4ccc(CC)cc4cc3c2N)n1	0.447 µM (active)	–
Cc1c(NC(=O)CN2CCN(c3ccccc3)CC2)c(=O)n(-c2ccccc2)n1C	–	-21.7% (inactive)
CCOC(=O)C1=C(C)C(c2ccccc2OC)NC(=S)N1 (stereo unspecified)	15.8 µM (active)	–
CCNc1ncc2nc(-c3ccccc3)c(=O)n(Cc3cccs3)c2n1	inactive	–
c1ccc(-c2cccc(N3CC[C@@]4(CCCNC4)C3)c2)cc1	–	-21.2% (inactive)
CCOc1ccc(NC(=O)N(C2CCCCC2)C(C)c2ccncc2)cc1 (stereo unspecified)	3.55 µM (active)	–
COc1ccc(S(=O)(=O)Nc2ccc(S(=O)(=O)N3CCCCC3)cc2)cc1C	0.355 µM (active)	–
CCNc1ncc2nc(-c3ccc(OC)cc3)c(=O)n(Cc3cccc(OC)c3)c2n1	–	-9.5% (inactive)
Cc1ccc(-n2nc(C)c3c2OC(N)=C(C#N)C3c2ccco2)cc1 (stereo unspecified)	6.31 µM (active)	–
Cc1cc(NC(=O)C2CCCCC2)nc2c1c(=O)oc1ccccc12	14.1 µM (active)	–
Cc1c(Cl)cccc1NC(=O)CCC(=O)NNC(=O)c1ccco1	–	-25.4% (inactive)
COC(=O)c1c(C)nc2ccccc2c1C(=O)O	–	-8.6% (inactive)
c1ccc(NN(Cc2cnccn2)c2ccccc2)cc1	3.16 µM (active)	–
CC(CCc1ccccc1)NC(=O)/C=C/c1ccccc1 (stereo unspecified)	7.08 µM (active)	–
CCC(=O)[C@@]1(C)[C@H](C)C[C@@H]2[C@@H]3CCC4=CC(=O)C=C[C@@]4(C)[C@H]3[C@H](O)C[C@]21C	–	-3.76% [at 25.6 µM] (inactive)
CC(C)(C)C(=O)[C@H]1[C@H](c2ccccc2)[C@@]2(N=C(c3ccccc3)OC2=O)C2c3ccccc3C=NN21 (stereo partly specified)	15.8 µM (active)	–
